Only some compounds are listed: those with a hit (about 2.3% of all), similar ones and a draw of the others.
aSyn yeast inh: qHTS of alpha-syn Inhibitors; Potency, µM (series often up to 46.1 µM), for the others: top-dose growth rescue (activation), actives largely listed as activators; 0.14% of 370,000 active; AID 652106, 2013; Yeast expressing alpha-synuclein, growth rescue, BacTiter-Glo, 24 h; further: potency means the concentration at half of the fitted maximal effect; % of control where 0% means no effect; nearly all actives have a fitted effect of over 65% in size
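Screening used galactose-induced yeast with toxic alpha-synuclein levels, exposed to compound for 24 hr at 30 deg C. Cell growth, read with BacTiter-Glo luminescence, gave the measured signal.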
CCT chaperon mod: High-Throughput Screening for Modulators of Cytosolic Chaperonin Activity; 0.3% of 360,000 active; purified chaperonin ATPase assay, HTRF ADP detection, 30 min; AID 651819, 2012; activity change, % (concentration not given with the values), hits read low; in the data active means activity change below about -30%; further: on the % scale 0 is the no-effect control and ±100 the full control effect
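ATPase activity: ADP formed was measured by HTRF Transcreener (665/615 nm ratio) after 30 min at 37 deg C with 10 uM ATP. Compounds screened at one 76 uM concentration against 40 or 20 nM TRiC in Tris pH 7.4/KCl/MgCl2/DTT buffer.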
MmCpn inh: Inhibitors of TCP-1 ring complex (TRiC) of Methanococcus maripaludis (MmCpn): qHTS | Chaperonin Mm-Cpn (Methanococcus maripaludis) | purified Mm-Cpn ATPase, ADP Transcreener TR-FRET | Potency, µM (titrated, usually from 76.9 µM), inactives show top-dose activity, negative = inhibition, most hits filed as inhibitors | 0.031% of 330,000 active | AID 504842, 2011; further: potency means the concentration at half of the fitted maximal effect; on the % scale 0 is the no-effect control and ±100 the full control effect; nearly all actives have a fitted effect of over 80% in size
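TR-FRET (320 nm excitation; 590 and 665 nm emission) reports ADP made from 10 uM ATP by 25 nM enzyme; compounds were preincubated 10 min, reaction run 30 min, both at 37°C.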
TDP43 rescue: qHTS of TDP-43 Inhibitors; TDP-43 expressing yeast growth rescue, BacTiter-Glo, 24 h; Potency, µM (doses to about 46.1 µM), without a hit: at the top dose growth rescue (activation), usual class: activators; 1.8% of 410,000 active; further: potency means the concentration at half of the fitted maximal effect; % of control where 0% means no effect; nearly all actives have a fitted effect of over 50% in size
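In this qHTS, compounds that restore growth of yeast expressing TDP-43 appear as activators. Cells (OD600=0.02, galactose medium, raffinose-pregrown) are incubated with compound 24 hr at 30 deg C and growth is quantified by BacTiter-Glo.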
FUS yeast rescue: qHTS for Suppressors of FUS Proteinopathy: Primary screen using FUS-linked yeast assay; AID 1347120, 2019; S. cerevisiae FUS-expressing, growth rescue, OD600, 24 h; 0.24% of 390,000 active; Potency, µM (series often up to 76.6 µM), most hits filed as activators;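 further: potency means the concentration at half of the fitted maximal effect; plate controls were DMSO vehicle for no effect and reference control for full effect; nearly all actives have a fitted effect of over 55% in size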
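Galactose (2%) drives FUS expression in yeast precultured in raffinose; seeding density OD 0.005. Test compounds incubated 24hr at 30C and 99% humidity before absorbance at 600 nm was measured.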
Abeta yeast res: qHTS for compounds that reverse cellular toxicity of Amyloid beta (A-beta) peptide in yeast: Primary Screen; AID 1347071, 2019; yeast expressing A-beta42, growth rescue, OD600, 48 h; response scale: 0% DMSO, 100% iron-clioquinol control; Potency, µM (top dose mostly 46.1 µM), hits mostly activators; 0.063% of 410,000 active; further: potency means the concentration at half of the fitted maximal effect; nearly all actives have a fitted effect of over 55% in size
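Yeast growth medium received pinned compounds, then yeast cells expressing toxic A-beta were added; plates incubated at 30 C for 48 hr. Growth read as absorbance at 600 nm, normalized to DMSO and equimolar FeCl3 plus clioquinol controls.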
* hit, by the source's call. Unless noted, the call rests on the fitted dose curve; in most records, active means well fitted curve in the direction sought with a large enough effect; inconclusive means small, poorly fitted or top-dose-only effect, or another doubt; inactive means no such curve, though single readings can be large; an effect the other way counts as inactive or inconclusive.

How did CC1CCc2c(c3ccccc3n2C(=O)CCl)C1 (stereo not given) do in these assays?
aSyn yeast inh: -13%; CCT chaperon mod: 0; MmCpn inh: 2%; TDP43 rescue: 2.8µM*; FUS yeast rescue: inactive; Abeta yeast res: inactive

How did O=C(Nc1ccc2nc(-c3cccs3)c(-c3cccs3)nc2c1)N1CCCCC1 do in these assays?
aSyn yeast inh: 2%

What do the screens show for `O=C(CNc1nnnn1-c1ccccc1)N1CCCC1`?
FUS yeast rescue: inactive

What do the screens show for `CCc1cccc(CC)c1NS(=O)(=O)c1ccc2c(c1)CCN2C(=O)C1CC1`?
TDP43 rescue: 22%; FUS yeast rescue: inactive; Abeta yeast res: inactive

What do the screens show for `COc1ccccc1OCC(=O)NNC(=S)NC(=O)c1ccco1`?
aSyn yeast inh: inconclusive; CCT chaperon mod: -3; MmCpn inh: -6%; TDP43 rescue: 29%; FUS yeast rescue: inactive; Abeta yeast res: 7.9µM*

How did COC(=O)[C@]1(C#N)CC(=O)N(Cc2ccc(Cl)cc2)[C@@H]1c1ccc(OC)cc1 do in these assays?
FUS yeast rescue: inactive

Results for O=C1NC(c2ccccc2)=C(c2nc3ccccc3s2)C(c2ccc(O)cc2)N1 (stereo not given) ?
aSyn yeast inh: 4%; CCT chaperon mod: 1; MmCpn inh: 0%; TDP43 rescue: -32%; FUS yeast rescue: 35µM*; Abeta yeast res: inactive

How did CCOc1ccc(C2=C(C(=O)CC)Sc3nncn3N2C(=O)CC)cc1 do in these assays?
TDP43 rescue: 20µM*; FUS yeast rescue: inactive; Abeta yeast res: inactive

What do the screens show for `O=C(Nc1ccccc1)OCCN1C(=O)CCC12CCC(c1ccc(Cl)cc1)CC2` (stereo not given)?
FUS yeast rescue: inactive

What do the screens show for `O=C(NCCc1ccccc1)c1sc2ncccc2c1-n1cccc1`?
TDP43 rescue: 22µM*; FUS yeast rescue: inactive; Abeta yeast res: inactive

How did N#Cc1c([N+](=O)[O-])cc([N+](=O)[O-])cc1S(=O)(=O)Cc1ccccc1 do in these assays?
aSyn yeast inh: -64%; CCT chaperon mod: -2; MmCpn inh: 1%; TDP43 rescue: 11µM*; Abeta yeast res: inactive

Results for CCOC(=O)c1c(-c2ccc(F)cc2)csc1NC(=O)CCN1CCOCC1 ?
aSyn yeast inh: 4%; CCT chaperon mod: -1; MmCpn inh: 0%; TDP43 rescue: -1%; Abeta yeast res: inactive

How did C=CCn1c(SCC(=O)O)nnc1-c1ccco1 do in these assays?
FUS yeast rescue: inactive

Results for Cc1cccc(CSc2nnc(-c3ccco3)o2)c1 ?
aSyn yeast inh: -12%; CCT chaperon mod: 1; MmCpn inh: 0%; TDP43 rescue: 18µM*; FUS yeast rescue: inactive; Abeta yeast res: inactive

How did CCCCn1nnnc1C(c1ccccc1)N1CCN(c2ccc(F)cc2)CC1 (stereo not given) do in these assays?
aSyn yeast inh: 14%; CCT chaperon mod: 0; TDP43 rescue: 28µM*; FUS yeast rescue: inactive; Abeta yeast res: inactive

What do the screens show for `O=C(CSc1ncnc2sc3c(c12)CCCC3)c1ccco1`?
aSyn yeast inh: 5%; CCT chaperon mod: 1; MmCpn inh: -11%; TDP43 rescue: 10µM*; FUS yeast rescue: inactive; Abeta yeast res: inactive

How did COc1ccc(-n2nc([N+](=O)[O-])c(=NCc3ccc4c(c3)OCO4)n2O)cc1 do in these assays?
aSyn yeast inh: 20%; CCT chaperon mod: -2; MmCpn inh: 0%; TDP43 rescue: 13µM*; Abeta yeast res: inactive

What do the screens show for `Cc1cc2ccccc2n1CCNC(=O)c1cccs1`?
aSyn yeast inh: -9%; CCT chaperon mod: -1; MmCpn inh: 28µM*; TDP43 rescue: -28%; FUS yeast rescue: inactive; Abeta yeast res: inactive

How did CC(Sc1ccc2ccccc2n1)C(=O)O (stereo not given) do in these assays?
aSyn yeast inh: -17%; CCT chaperon mod: -2; MmCpn inh: -15%; TDP43 rescue: 11µM*; FUS yeast rescue: inactive; Abeta yeast res: inactive

Results for COc1ccc2cc3cc(C(=O)NCCN4CCN(Cc5ccccc5)CC4)oc3nc2c1 ?
aSyn yeast inh: -1%; CCT chaperon mod: 0; MmCpn inh: 1%; TDP43 rescue: 9%; FUS yeast rescue: inactive; Abeta yeast res: inactive

Results for CCN1CCN(C(=O)/C(C#N)=C/c2ccc(OC(F)F)cc2)CC1 ?
aSyn yeast inh: 1%; CCT chaperon mod: -1; MmCpn inh: -16%; TDP43 rescue: 11%; FUS yeast rescue: inactive; Abeta yeast res: inactive

Results for COCCN1C(=O)/C(=C/c2cc3c(cc2Br)OCO3)NC1=S ?
aSyn yeast inh: -5%; CCT chaperon mod: -7; MmCpn inh: 0%; TDP43 rescue: 20µM*; FUS yeast rescue: inactive; Abeta yeast res: inactive

How did CSc1nc(C)cc(C)c1S(=O)(=O)c1ccccc1C do in these assays?
aSyn yeast inh: 0%; CCT chaperon mod: -1; MmCpn inh: -1%; TDP43 rescue: 11µM*; FUS yeast rescue: inactive; Abeta yeast res: inconclusive

What do the screens show for `Cc1cc(C)nc(NC(=O)Cc2ccc([N+](=O)[O-])cc2)c1`?
aSyn yeast inh: -20%; CCT chaperon mod: -34*; MmCpn inh: 0%; TDP43 rescue: 4%; FUS yeast rescue: inactive; Abeta yeast res: inactive

Results for CN1CC=C(c2ccc(C(F)(F)F)cc2)N(c2ccc(Br)cc2)C1=O ?
FUS yeast rescue: inactive

What do the screens show for `Cc1ccc(S(=O)(=O)N2[C@@H](c3ccc(F)cc3)C(C(=O)O)=CC[C@H]2c2cccc(Cl)c2)cc1`?
aSyn yeast inh: 0%; CCT chaperon mod: 0; MmCpn inh: -1%; TDP43 rescue: 22µM*; FUS yeast rescue: inactive; Abeta yeast res: inactive

Results for Cc1ccccc1CSCCNC(=S)Nc1ccccc1 ?
aSyn yeast inh: -3%; CCT chaperon mod: -4; MmCpn inh: 0%; TDP43 rescue: 18%; FUS yeast rescue: inactive; Abeta yeast res: inactive

What do the screens show for `CC(CCC(C)[n+]1cccc(C#N)c1)[n+]1cccc(C#N)c1` (stereo not given)?
aSyn yeast inh: -1%

What do the screens show for `CC12CCC3C(=CCc4cc(O)ccc43)C1CC(=NO)C2O` (stereo not given)?
aSyn yeast inh: 6%; CCT chaperon mod: 1; TDP43 rescue: 19%; Abeta yeast res: inactive

Compound activity: PubChem, National Center for Advancing Translational Sciences (NCATS)
